Measurements taken from article PMC4336329 (PLoS ONE, 2015).
The whole screen tested about 310,000 compounds, of which about 14,000 (4.5%) showed an effect of 50% or more. Effects have a minus sign here. Many of the other results were omitted from the sample, so strong results are more common in it than they were.

biological target: human ether-à-go-go-related gene (hERG) potassium channel (human, UniProt Q12809); assay: primary screen, population patch clamp on CHO cells stably expressing hERG; higher = less effect of the substance
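Further: peak tail current of the secondary pulse compared with the same well before compound.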

Sequence of human ether-à-go-go-related gene (hERG) potassium channel (Q12809 whole entry, looked up): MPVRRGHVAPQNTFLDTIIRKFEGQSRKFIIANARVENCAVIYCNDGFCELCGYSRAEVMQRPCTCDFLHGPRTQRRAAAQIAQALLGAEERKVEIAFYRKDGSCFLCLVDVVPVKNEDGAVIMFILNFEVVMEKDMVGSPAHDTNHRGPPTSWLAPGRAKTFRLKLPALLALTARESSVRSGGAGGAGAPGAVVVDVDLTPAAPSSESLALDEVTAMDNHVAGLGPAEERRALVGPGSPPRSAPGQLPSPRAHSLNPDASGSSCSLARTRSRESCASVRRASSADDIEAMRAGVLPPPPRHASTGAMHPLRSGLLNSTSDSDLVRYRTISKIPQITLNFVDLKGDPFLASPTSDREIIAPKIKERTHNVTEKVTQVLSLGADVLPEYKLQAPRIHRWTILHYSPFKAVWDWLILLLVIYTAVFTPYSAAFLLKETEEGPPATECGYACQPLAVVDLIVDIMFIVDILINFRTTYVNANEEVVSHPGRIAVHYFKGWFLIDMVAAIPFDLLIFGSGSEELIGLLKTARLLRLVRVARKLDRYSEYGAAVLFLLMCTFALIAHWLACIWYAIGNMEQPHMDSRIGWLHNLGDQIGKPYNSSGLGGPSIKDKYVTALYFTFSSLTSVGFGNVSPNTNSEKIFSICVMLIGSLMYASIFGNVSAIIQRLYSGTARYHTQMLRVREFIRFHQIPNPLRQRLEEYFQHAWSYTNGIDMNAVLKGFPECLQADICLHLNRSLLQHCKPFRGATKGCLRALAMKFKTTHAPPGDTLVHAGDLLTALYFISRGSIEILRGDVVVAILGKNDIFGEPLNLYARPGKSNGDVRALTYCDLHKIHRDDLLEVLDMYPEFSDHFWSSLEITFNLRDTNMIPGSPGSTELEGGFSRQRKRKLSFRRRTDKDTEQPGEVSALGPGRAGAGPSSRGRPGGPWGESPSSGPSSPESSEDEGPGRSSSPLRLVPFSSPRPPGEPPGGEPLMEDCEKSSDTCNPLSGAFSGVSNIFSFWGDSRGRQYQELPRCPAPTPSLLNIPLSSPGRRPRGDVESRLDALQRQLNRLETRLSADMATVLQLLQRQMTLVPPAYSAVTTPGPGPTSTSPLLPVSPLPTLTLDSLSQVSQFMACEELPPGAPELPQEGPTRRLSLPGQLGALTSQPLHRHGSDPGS

| SMILES | hERG current change (%, negative = inhibition) at 10uM [%] |
| --- | --- |
| COc1ccccc1N1CCN(Cc2ccccc2F)CC1 | -17.6 |
| COc1ccc2ccccc2c1CNCCN1CCOCC1.Cl | 14.4 |
| CC(C)C(=O)N1CCN(c2ccccc2NC(=S)NC(=O)c2cccs2)CC1 | -2.66 |
| O=C(O)C1=C[C@@H](c2ccccc2)C[C@@H](OCCCCO)O1 | 8.4 |
| COc1ccc(-c2csc3nc(-c4ccccc4)oc(=O)c23)cc1OC | 14.3 |
| CC[n+]1ccccc1/C=C1\Sc2ccc(C)cc2N1C.[I-] | -62.5 |
| COc1ccc(C)cc1Nc1nc(N)c2ccccc2n1.Cl | -12.8 |
| Cc1ccc(NC2=NCC(=O)N2C2CCCC2)cc1.Cl | 14.7 |
| COc1ccc(C2CC(=O)N(c3ccccc3)C3=C2C(=O)CCC3)cc1 (stereo not shown) | 13.1 |
| Cc1nnc(Nc2ccc(Cl)cc2)n(N)c1=O | 8.16 |
| Cn1c2c(c(=O)n(C)c1=O)C(c1cccc([N+](=O)[O-])c1)Nc1ccccc1O2 (stereo not shown) | -12.3 |
| CCC(C)c1ccccc1NC(=O)C(C)N(C)Cc1cccc(OC)c1.O=C(O)C(=O)O (stereo not shown) | 11.8 |
| COc1cccc2c1Oc1ncccc1N(C(=O)CCC(=O)NCc1ccc(C)cc1)C2 | -34.4 |
| CCn1cc(/C=C(/C#N)S(=O)(=O)c2ccccc2)cn1 | -8.15 |
| Cc1cccc2c1-c1sc(C(=O)N3CCc4ccccc4C3)cc1CO2 | -2.75 |
| O=C(CSc1ccc2nnc(-c3cccs3)n2n1)N1CCCC1 | -43.4 |
| CC1CN(C(=O)CCc2ccccc2)C(C)CN1C(=O)CCc1ccccc1 (stereo not shown) | -60.4 |
| Cc1ccc(CN2CCN(Cc3cnc(C)s3)CC2CCO)o1 (stereo not shown) | -1.95 |
| COc1ccc(/C=C(/NC(=O)c2ccccc2)C(=O)N2CCC(C)CC2)cc1 | -38.4 |
| CC(C)(C)NC(=O)NCCc1ccccc1 | 11 |
| COc1ccccc1NC(=O)c1ccccc1NS(C)(=O)=O | -1.12 |
| O=[N+]([O-])c1cc(C(F)(F)F)ccc1NC1CCN(Cc2ccccc2)C1 (stereo not shown) | -66.6 |
| CC(=O)Oc1ccc(/C=C(\NC(=O)c2ccco2)C(=O)NCc2ccco2)cc1 | -52 |
| CCOC(=O)N1CCN(C(=O)COC(=O)CSc2cc(C)c(Br)cc2C)CC1 | -38.5 |
| COc1cc(CC(=O)OCC(=O)Nc2ccc3c(c2)OCCO3)cc(OC)c1OC | 26 |
| CCN(CC)C(=O)Nc1ccc(C(=O)OC)cc1 | -1.77 |
| Cc1ccc(-c2nnc(SCC(=O)N/N=C/c3ccc(C)s3)n2-c2ccc(C)cc2)cc1 | -17.4 |
| O=C(c1ccc2c3c(cccc13)C(=O)N(O)C2=O)N1CCCCC1 | 12.4 |

| SMILES | hERG current change (%, negative = inhibition) at 10uM [%] |
| --- | --- |
| COc1cc(C2/C(=C(/O)c3ccccc3)C(=O)C(=O)N2c2ccccn2)ccc1O (stereo not shown) | 25.1 |
| O=c1[nH]c(O)c(/C=C2\C=Nc3ccccc32)[nH]1 | 20.9 |
| CN1CCC(=O)N([C@H](CSc2ccc(Br)cc2)c2ccccc2)CC1 | -83.7 |
| COc1ccc(CNC(=O)COC(=O)c2ccc(C)c(S(=O)(=O)N3CCOCC3)c2)cc1OC | 6.13 |
| Cc1ccc(S(=O)(=O)N2c3ccccc3OCC2c2ccccc2)cc1 (stereo not shown) | 23 |
| CCOC(=O)C1CCCN(c2nc3ccccc3nc2C(C#N)C(=O)OCC)C1 (stereo not shown) | -14 |
| CCOc1ccc(CN(C)CC(=O)NCc2ccccc2)cc1 | -76.1 |
| CCOc1ccc(C(=O)Nc2ccccc2C(=O)O)cc1 | 8.2 |
| Cc1cc(Nc2ccccc2)nc2cc(O)ccc12 | -11.5 |
| COc1ccc(C2(c3ccc(O)cc3O)CC(c3ccccc3Cl)NC(=S)N2)cc1 (stereo not shown) | -15 |
| CN(C)C(=O)c1ccccc1Sc1ccc(Cl)cc1Cl | -70.4 |
| COc1cc(CNCCc2c[nH]c3ccccc23)ccc1OCc1ccc(F)cc1.Cl | -48.4 |
| CCCC(=O)Nc1ccc(N2CCN(CC)CC2)c(Cl)c1.Cl | -47.8 |
| COc1ccc(NCc2nnc(SCCN3CCCCC3)n2-c2ccc(C)cc2)cc1 | -66.7 |
| Cc1cc2c(cc1S(=O)(=O)CCC(=O)NC1CCCCC1C)OCC(=O)N2 (stereo not shown) | -53 |
| c1ccc(C2CC(c3ccccc3)n3ncnc3N2)cc1 (stereo not shown) | -17.3 |
| O=c1cc(N2CCN(Cc3ccccc3)CC2)[nH]c(=O)n1-c1ccc(Br)cc1 | -10.7 |
| COc1ccc(CNCc2cc(C)c(OC)cc2C)c(OC)c1.O=C(O)C(=O)O | -54.9 |
| O=C(CN1CCN(Cc2ccccc2)CC1)Nc1ccccc1-c1ccccc1 | -89.8 |
| Cc1sc(NC(=O)Cn2[nH]c(=O)c3ccccc3c2=O)nc1-c1ccccc1 | 11.6 |
| Cc1ccc(C2(CCN)CCOC(C(C)C)C2)cc1 (stereo not shown) | 17 |
| CC(=O)Oc1cccc(C(=O)Nc2ccccc2NC(=O)c2cccc(OC(C)=O)c2)c1 | 9.7 |
| CCN(CC)S(=O)(=O)c1cc(NS(=O)(=O)c2cccc(Cl)c2Cl)ccc1C | -1.79 |
| O=C(NCc1ccc(Cl)cc1)c1ccc2c(=O)n(CC3CCCO3)c(=S)[nH]c2c1 (stereo not shown) | 7.01 |
| CN(c1ccc(Cl)cc1)c1cc(=O)n(C)c2ccccc12 | -51.8 |
| S=C(Nc1ccccc1)N1CCN(C/C=C/c2ccccc2)CC1 | -8.71 |
| COc1cc(CNCCO)cc(Br)c1OCc1ccccc1Cl.Cl | -3.45 |
